Compound activity: PubChem BioAssay, several laboratories
Hits are enriched below; roughly 1.9% of the tested compounds scored in any of these assays.
SK-BR-3 tox 24h: SK-BR-3 proliferation inhibitors. SK-BR-3 viability, CellTiter-Glo ATP luminescence, 24 h; hits give low values. hit rate 0.47% among 41,000. AID 847. viability, % at 10 µM;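 active means viability at or below the median of all test compounds minus 3 SD, in both replicates if run twice, cut at about 45% in these data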;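 further: 100% = median untreated cell wells and 0% = median positive control drug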
Jurkat tox 60K: reduces viability or proliferation of Jurkat cells. inhibition, % at 4 µM. Jurkat E6.1 viability, ATP luminescence, 48 h. AID 463. hit rate 1.2% among 56,000;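 active means inhibition above the mean inhibition of all tested compounds plus 3 SD, cut at about 28% in these data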
Her2 expr inh: lowers expression of human Her2 kinase; SKBR-3 HER2 protein level, AlphaScreen, 18-24 h; hits give low values; HER2 level % of control, % at 10 µM; hit rate 0.69% among 65,000;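 active means HER2 level under 5% of the carrier-only control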;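 further: 100% = DMSO carrier and 0% = 500 nM PU-H71 HSP90 inhibitor; lower value means stronger loss of Her2 protein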
Target sequence (P04626 whole entry, looked up): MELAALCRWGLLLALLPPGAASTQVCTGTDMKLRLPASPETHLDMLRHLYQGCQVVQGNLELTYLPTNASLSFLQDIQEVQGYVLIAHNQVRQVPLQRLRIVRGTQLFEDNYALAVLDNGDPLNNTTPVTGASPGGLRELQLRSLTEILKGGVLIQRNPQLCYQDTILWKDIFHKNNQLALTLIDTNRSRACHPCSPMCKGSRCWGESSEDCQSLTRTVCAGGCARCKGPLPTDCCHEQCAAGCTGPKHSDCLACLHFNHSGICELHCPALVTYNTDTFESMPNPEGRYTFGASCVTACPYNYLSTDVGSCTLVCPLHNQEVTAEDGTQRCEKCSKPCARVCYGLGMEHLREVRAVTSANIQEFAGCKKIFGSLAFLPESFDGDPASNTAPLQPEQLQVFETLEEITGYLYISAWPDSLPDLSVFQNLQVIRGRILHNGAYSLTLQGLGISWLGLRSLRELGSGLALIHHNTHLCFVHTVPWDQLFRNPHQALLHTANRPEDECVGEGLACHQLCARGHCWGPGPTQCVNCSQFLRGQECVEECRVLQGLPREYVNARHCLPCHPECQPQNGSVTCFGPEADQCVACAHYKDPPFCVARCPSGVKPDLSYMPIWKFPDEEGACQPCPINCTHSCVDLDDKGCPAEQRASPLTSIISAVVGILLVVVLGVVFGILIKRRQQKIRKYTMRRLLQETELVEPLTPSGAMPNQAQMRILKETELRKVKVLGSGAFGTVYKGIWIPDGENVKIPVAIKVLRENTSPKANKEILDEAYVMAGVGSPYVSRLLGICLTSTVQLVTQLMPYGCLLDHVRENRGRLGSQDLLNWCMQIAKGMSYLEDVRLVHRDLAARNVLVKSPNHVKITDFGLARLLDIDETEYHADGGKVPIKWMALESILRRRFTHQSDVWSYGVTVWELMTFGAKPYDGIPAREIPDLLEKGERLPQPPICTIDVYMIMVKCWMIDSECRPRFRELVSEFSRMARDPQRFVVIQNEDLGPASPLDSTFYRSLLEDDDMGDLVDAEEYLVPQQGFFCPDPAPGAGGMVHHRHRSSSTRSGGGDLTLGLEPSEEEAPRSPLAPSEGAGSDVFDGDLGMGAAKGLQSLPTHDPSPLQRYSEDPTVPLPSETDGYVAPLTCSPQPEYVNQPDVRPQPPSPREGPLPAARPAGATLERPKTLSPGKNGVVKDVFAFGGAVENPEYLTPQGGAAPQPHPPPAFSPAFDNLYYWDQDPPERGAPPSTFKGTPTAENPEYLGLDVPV
* marks the source's active call; other numbers are inactive results; nt = no result shown.

SMILES | SK-BR-3 tox 24h | Jurkat tox 60K | Her2 expr inh
COc1ccc(C2C(C#N)=C(C)NC3=C2C(=O)c2ccccc23)cc1 (stereo unspecified) | 85 | nt | 151
Cc1c(NC(=O)c2ccc(F)cc2)c(=O)n(-c2ccccc2)n1C | nt | 0 | 121
CCOP(=O)(c1ccc(N(C)C)cc1)C(O)c1cc(OC)c(OC)c(OC)c1 (stereo unspecified) | 81 | 1 | 103
CCOC(=O)C1CCN(CCC(=O)Nc2cccc(Cl)c2)CC1 | nt | 2 | 105
COc1ccc(OC)c(C2C(C#N)=C(N)Oc3cc(N)ccc32)c1 (stereo unspecified) | nt | -1 | 87
CCc1nc(SCC(=O)Nc2ccnc3ccccc23)n[nH]1 | 109 | 4 | 101
CN1CCN(c2nc(-c3cccs3)cc(C(F)(F)F)n2)CC1 | 75 | nt | 75
COc1ccc(S(=O)(=O)N2CCCN(S(=O)(=O)c3ccc(OC)cc3C)CC2)c(C)c1 | 81 | -5 | 95
Cn1cc(C(=O)c2ccc(Cl)cc2)cc1-c1nc2ccccc2n1C | 72 | 42* | 29
O=C(Nc1ccc(N2CCCC2)cc1)c1cccc(F)c1 | nt | 69* | 70
Cc1ccc(S(=O)(=O)c2c(C)nn(C(C)(C)C)c2OC(=O)c2ccco2)cc1 | nt | -2 | 84
CC(C)[C@H](NC(=O)OC(C)(C)C)c1nnc(S(=O)(=O)Cc2c(F)cccc2Cl)o1 | 157 | 32 | -13*
CCOc1ccc2nc(N3CCC(C(=O)N4CCN(c5ccccn5)CC4)CC3)sc2c1 | nt | 35* | 78
Cc1ccc(C(=O)N2CCN(c3cccc(Cl)c3)CC2)cc1C | nt | 38* | 133
Cc1cccc(-c2nnc3n2N=C(c2ccc(Br)cc2)CS3)c1 | 91 | nt | 109
N=c1sccn1CC(=O)Nc1ccccc1-c1ccccc1 | 33* | nt | 110
O=C(CCN1C(=O)C2C3C=CC(C3)C2C1=O)NCCN1CCCc2ccccc21 (stereo unspecified) | 30* | 6 | 110
Oc1c(CN2CCCCC2)cc(Br)c2cccnc12 | 39* | 49* | 31
Nc1nonc1-c1noc(CCCCCN2C(=O)c3ccccc3C2=O)n1 | 76 | -2 | 76
COc1ccccc1OCC(=O)Nc1cccc(C(=O)N2CCOCC2)c1 | 99 | 5 | 107
COc1cccc(/C=N/n2c(SC)nnc2-c2ccccc2)c1OC | nt | 2 | 99
Cc1cc(C(=O)Nc2nc3c(s2)CCCC3)no1 | nt | -4 | 132
CCc1c(C)nc(N)n2c(SCC(=O)N3CCN(c4ccccc4F)CC3)nnc12 | 94 | 1 | 86
CC1CCCN(C(=O)Cn2c(-c3nonc3N)nc3ccccc32)C1 (stereo unspecified) | 94 | 1 | -24*
O=C(Nc1ccc(Cl)c(C(F)(F)F)c1)C1CCCN(S(=O)(=O)c2cnc[nH]2)C1 (stereo unspecified) | nt | -1 | 136
SMILES | SK-BR-3 tox 24h | Jurkat tox 60K | Her2 expr inh
COc1ccc(-n2c(SCC(=O)Nc3cc(C)on3)nc3c(c2=O)SCC3)cc1 | nt | -2 | 73
CCCn1c(Nc2nc3ccccc3n2C)nc2ccccc21 | 9.8* | -18 | -22*
COC(=O)c1cc(OC)c(OC)cc1NC(=O)c1ccoc1C | 101 | -1 | 96
O=C1N/C(=C\c2ccccc2)c2ccccc21 | 91 | 81* | 52
O=C1CC(c2cccs2)c2cc3c(cc2N1)OCCO3 (stereo unspecified) | 95 | 4 | 86
COc1cc2c(cc1OC)C(c1cc(OC)c(OC)c(OC)c1)NCC2 (stereo unspecified) | 101 | -4 | 77
c1ccc(Nc2ccccc2Nc2ccccn2)nc1 | nt | -3 | 153
[O-][N+]1=C2CCC/C(=N\O)C2=NC12CCCCC2 | nt | -4 | 99
OC(CN1CCN(c2ccccc2)CC1)c1ccc2c(c1)CCN2 (stereo unspecified) | nt | -5 | 88
Cc1nonc1NC(=O)c1ccc(Cl)c(S(=O)(=O)N2CCCCC2)c1 | 102 | 1 | 107
O=S(=O)(c1ccc(F)cc1)N1CCC(N2CCN(c3ccccc3)CC2)CC1 | 91 | -5 | 96
COc1ccc(-c2[nH]ncc2-c2ccc3c(c2)OCCO3)c(O)c1 | 97 | 8 | 33
c1ccc(-n2c(-c3ccncc3)nnc2-c2ccco2)cc1 | 89 | 0 | 82
COCCOC(=O)c1[nH]c2c(c1C)C(=O)C(C(=O)OC)C(C)C2 (stereo unspecified) | nt | -8 | 94
CCOC(=O)Cn1c2c(c(=N)c3ccccc31)CCC2 | 79 | 7 | 102
COn1c(SC2CCCCC2)nc2ccccc2c1=O | 104 | nt | 121
O=C1c2ccccc2C(Nc2ccc(Cl)cn2)N1c1cccnc1 (stereo unspecified) | nt | 4 | 87
CC[C@@H](C)[C@H](NC(=O)OC(C)(C)C)c1nnc(S(=O)(=O)Cc2cc(C)ccc2C)o1 | 97 | 22 | -13*
COC(=O)c1sccc1NC(=O)c1ccc(Cl)s1 | 98 | 2 | 4.0*
O=c1c2[nH]c3ccc(F)cc3c2ncn1CCN1CCOCC1 | 108 | 1 | 87
C=CCn1c(=O)c2ccccc2n2c(SCC(=O)c3ccccc3)nnc12 | 68 | 0 | 81
Cc1cc2ccccc2c(=O)n1CC(=O)N1CCN(c2cccc(Cl)c2)CC1 | 29* | 1 | 145
NS(=O)(=O)c1ccc(NC(=O)c2ccccc2C(=O)N2CCCCC2)cc1 | 80 | -4 | 71
Cc1ccc2c(CC(=O)N3CCN(S(=O)(=O)c4ccc5c(c4)OCCO5)CC3)coc2c1 | nt | 0 | 92
Cc1ccccc1CS(=O)(=O)c1nnc([C@H](CC(C)C)NC(=O)OC(C)(C)C)o1 | 85 | 19 | -14*
SMILES | SK-BR-3 tox 24h | Jurkat tox 60K | Her2 expr inh
C=CCOC(=O)c1[nH]c2c(c1C)C(=O)CC(c1cc(OC)c(OC)c(OC)c1)C2 (stereo unspecified) | nt | 43* | 76
Cc1csc2c(C#N)c(=O)c3c(n12)CCC3 | 46 | -1 | 55
COc1ccc(NC(=O)C(F)(OC)C(F)(F)F)c(OC)c1 (stereo unspecified) | 41* | -6 | 100
COc1ccc2c(CSc3nc4nc(C)cc(C)n4n3)cc(=O)oc2c1 | nt | -5 | 96
CCN(CC)c1cccc(OC2=NS(=O)(=O)c3ccccc32)c1 | 84 | -1 | 16
Cc1ccc2cc(CN(Cc3ccco3)C(=O)c3cccs3)c(=O)[nH]c2c1 | 110 | 92* | 43
O=C(N1CCOCC1)N1CCC(NC(=O)C23CC4CC(CC(C4)C2)C3)CC1 | 104 | 2 | 113
Cn1c(=O)c2c(ncn2CC(O)CNc2ccc(Br)cc2)n(C)c1=O (stereo unspecified) | 82 | -2 | 71
CC(C)OCCCNC(=O)c1cc2c(s1)CS(=O)(=O)C2 | nt | nt | 119
Clc1ccccc1Cn1nnc2c(N3CCCC3)ncnc21 | nt | -5 | 103
O=C(NCC(c1cccs1)N1CCOCC1)c1ccc(Cl)s1 (stereo unspecified) | nt | 95* | 60
CS(=O)(=O)c1nc(-c2cccs2)cc(C(F)(F)F)n1 | 22* | nt | -24*
COc1ccc(NC(=O)N(CCN2CCCC2)Cc2cc3cc(OC)c(OC)cc3[nH]c2=O)cc1 | 78 | 8 | 86
